AF4-AF9 inh – blocks AF4 peptide binding to human AF9; P42568; 350,000 compounds, 0.47% hits; AlphaScreen, biotin-AF4 peptide binding to FLAG-AF9; AID 651704; inhibition, % at 10 µM;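 active = every replicate reaching a set inhibition limit, whatever the replicate mean, cut at about 25% in these data; inconclusive = mean inhibition reaches that limit but some replicates miss it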
FGF22 binding – FGF22 (human) thermal shift binding. Q9HCT0. activity (Tm shift, normalised), % at 9.99 µM. 340,000 compounds, 1.5% hits. recombinant FGF22 thermal shift, SYPRO orange fluorescence; percent of sucrose octasulfate shift, DMSO zero;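 active = mean Tm shift, scaled 0 neutral to 100 positive control, at about 1.3% or above, every replicate too, limit read from the data; inconclusive = no clear call, values can overlap the other calls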
Target sequence (Q9HCT0 whole entry, looked up): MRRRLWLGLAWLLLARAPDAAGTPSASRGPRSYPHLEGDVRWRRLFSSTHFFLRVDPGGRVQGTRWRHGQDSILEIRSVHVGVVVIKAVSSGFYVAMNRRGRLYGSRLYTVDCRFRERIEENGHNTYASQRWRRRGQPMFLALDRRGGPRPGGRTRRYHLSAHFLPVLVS
ERAP1 HTS inh – ERAP1 (human) enzyme inhibition; AID 652197; recombinant ERAP1, Leu-AMC fluorescence, 60 min; 340,000 compounds, 0.15% hits; inhibition, % at 10.7 µM; Q9NZ08;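 active = mean replicate inhibition of at least 30%, or all replicates individually reaching that 30% level; inactive = mean below 30% and not every replicate reaching it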
RAD52 inh – blocks human RAD52 DNA annealing. AID 651710. 360,000 compounds, 0.46% hits. recombinant RAD52 DNA annealing, FRET fluorescence. P43351. inhibition, % at 18.7 µM;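 active = every replicate showing at least 50% inhibition; inconclusive = mean inhibition at least 50% but not in every replicate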
Target sequence (P43351 whole entry, looked up): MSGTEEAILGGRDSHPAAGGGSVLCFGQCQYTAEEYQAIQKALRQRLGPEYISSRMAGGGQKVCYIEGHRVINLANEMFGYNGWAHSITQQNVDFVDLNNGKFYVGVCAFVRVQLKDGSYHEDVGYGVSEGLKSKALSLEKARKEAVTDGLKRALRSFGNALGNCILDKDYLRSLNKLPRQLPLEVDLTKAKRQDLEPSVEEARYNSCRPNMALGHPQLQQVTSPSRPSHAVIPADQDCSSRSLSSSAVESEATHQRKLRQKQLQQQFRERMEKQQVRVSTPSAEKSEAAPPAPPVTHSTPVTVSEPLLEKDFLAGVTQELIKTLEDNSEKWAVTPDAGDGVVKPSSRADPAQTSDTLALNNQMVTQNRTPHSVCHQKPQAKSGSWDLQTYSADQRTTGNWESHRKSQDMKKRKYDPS
DENV2 CPE – DENV2-induced cell death inhibition; DENV2-infected cells, cytopathic effect rescue, plate reader; CPE inhibition, % at 9.99 µM; 350,000 compounds, 1.7% hits; in the data active = CPE inhibition above about 20%, passing the limit was not always enough; inconclusive = no clear call, values can overlap the other calls; tested in BHK-21 cells
Hits are given with their value; - = inactive; ? = inconclusive; . = not tested or not shown. Most compounds without a hit are left out; they make up all but 4% or so of the library.

SMILES	AF4-AF9 inh	FGF22 binding	ERAP1 HTS inh	RAD52 inh	DENV2 CPE
O=C(Cc1ccccc1)N[C@@H]1CC[C@@H](CC(=O)N2CCOCC2)O[C@@H]1CO	-	-	-	-	-
COc1ccc(NC(=O)N2CCCCN3[C@H](CO)[C@@H](c4ccc(C5=CCCCC5)cc4)[C@H]3C2)cc1	-	-	-	-	-
COc1ccccc1-c1cn(CC[C@H]2CC[C@@H](NC(=O)Cc3ccccn3)[C@H](CO)O2)nn1	-	-	-	-	-
Nc1nnnn1CC(=O)N/N=C/c1cc([N+](=O)[O-])ccc1Cl	-	43	-	-	-
CN(C)S(=O)(=O)c1ccc(Cl)c(C(=O)Nc2cccc([N+](=O)[O-])c2)c1	-	-	.	-	-
Cc1cc(C(=O)NN=C2CCCC2)c2ccccc2n1	-	-	-	-	-
CN(C)CC(=O)N1[C@H](CO)[C@H](c2ccccc2)C12CN(C(=O)c1cccc(F)c1)C2	-	.	-	-	-
COCC(=O)N(C)C[C@@H]1Oc2cc(-c3ccncc3)ccc2S(=O)(=O)N([C@@H](C)CO)C[C@@H]1C	-	-	-	-	-
O=C(C[C@@H]1C=C[C@H](NC(=O)c2ccc(F)cc2)[C@@H](CO)O1)NCCc1ccccc1	-	-	-	-	-
C[C@H](CO)N1C[C@H](C)[C@H](CN(C)Cc2ccc(C(F)(F)F)cc2)Oc2ccc(NC(=O)Nc3cccc4ccccc34)cc2CC1=O	-	-	-	-	42
CCCC#Cc1ccc([C@H]2[C@@H](CO)N3C(=O)CN(C(=O)NC4CCCC4)C[C@@H]23)cc1	-	.	-	-	31
CCC(=O)N1CC2(C1)[C@@H](c1ccccc1)[C@@H](CO)N2C(=O)c1cccnc1	-	-	-	-	29.2
CCCCCc1nnc(NC(=O)Cc2ccc([N+](=O)[O-])cc2)s1	-	43.3	-	-	-
CN1c2ccc(Br)cc2[C@@H]2[C@@H](CCN2C(=O)C2CCC2)[C@H]1CO	-	.	-	-	-
O=C(O)C1Cn2c(nc3c(c2=O)C2(CCCC2)Cc2ccccc2-3)S1 (centres undefined)	-	43.4	-	-	-
COc1cc(/C=C/C(=O)OCC(=O)NCCc2ccccc2)cc(OC)c1OC	-	44	-	-	-
O=C(N[C@H]1CC[C@H](CCn2cc(C3(O)CCCC3)nn2)O[C@H]1CO)C1CCC1	-	-	-	-	-
COc1cccc(-c2ccc3c(c2)[C@@H]2[C@@H](CCN2C(=O)C2CCC2)[C@H](CO)N3)c1	.	-	.	.	-
Cc1cc2nc(CN(C)Cc3c(C(=O)N(C)C)nc4ccc(Cl)cn34)[nH]c2cc1C	-	43	-	-	-
CC(=O)N1CC2(C1)[C@H](c1ccc(-c3ccc(C#N)cc3)cc1)[C@H](CO)N2CCC(F)(F)F	-	-	-	-	33.3
C[C@@H]1CN([C@H](C)CO)C(=O)c2cc(-c3ccncc3)cnc2O[C@@H]1CN(C)C(=O)c1ccncc1	-	-	-	-	-
CO[C@H]1CN(C)C(=O)c2ccc(NS(=O)(=O)c3ccc(C)cc3)cc2OC[C@H](C)N(C(=O)NC(C)C)C[C@@H]1C	-	-	-	-	-
CC(=O)N1CC2(C1)[C@H](c1ccc(-c3ccc(F)cc3)cc1)[C@H](CO)N2C(C)=O	-	-	-	-	82.5
O=[N+]([O-])c1cccc(C2CC(c3ccccc3)=NN2c2ccccc2)c1 (centres undefined)	-	-	-	-	-
S=C(NCC(c1cccnc1)N1CCOCC1)NC1CCCCC1 (centres undefined)	-	-	-	-	-
SMILES	AF4-AF9 inh	FGF22 binding	ERAP1 HTS inh	RAD52 inh	DENV2 CPE
COc1ccc2c3c(n(C)c2c1)[C@H](CO)N(Cc1ccccc1F)CC31CCN(C(C)=O)CC1	-	.	.	.	93.3
O=C(N[C@@H]1CC[C@@H](CC(=O)N2CCN(c3ccccc3)CC2)O[C@H]1CO)c1ccccc1	-	-	-	-	-
OC1CCCN(CC(O)c2ccccc2)C1 (centres undefined)	-	42.9	-	-	-
COCC#Cc1cnc2c(c1)C(=O)N([C@H](C)CO)C[C@@H](C)[C@@H](CN(C)C(=O)NC1CCCC1)O2	-	-	-	-	-
CCSc1nc2sc3c(c2c(=O)n1CC)CCC3	-	-	-	-	40
O=C(C1CCC1)N1[C@H](CO)[C@@H](c2ccccc2)C12CN(CCC(F)(F)F)C2	-	-	-	-	-
Fc1ccccc1C1c2[nH]c3ccccc3c2CCN1CCCn1cccn1 (centres undefined)	-	-	-	-	31
OC[C@@H]1[C@@H](c2ccc(-c3cccc(F)c3)cc2)[C@@H]2CN(Cc3cncnc3)CCCCN12	-	-	-	-	46.7
Cc1noc(C)c1S(=O)(=O)N(C)C[C@@H]1Oc2c(NS(=O)(=O)c3cn(C)cn3)cccc2C(=O)N([C@@H](C)CO)C[C@@H]1C	-	-	-	-	-
CC(=O)c1cccc(NC(=O)C2=CC(c3cccs3)=NS(=O)(=O)N2C)c1	-	-	-	-	-
COc1cc2cc(CCO)oc(=O)c2cc1OC	-	-	-	-	89
CCCCn1c(N)c(N(CCC(C)C)C(=O)c2ccc3c(c2)OCO3)c(=O)[nH]c1=O	-	-	-	-	-
Cc1c(C(=O)N2CCCC2)oc2ccc(Br)cc12	-	-	-	-	53
C[C@H]1CN([C@@H](C)CO)C(=O)c2cccc(NC(=O)C3CC3)c2O[C@@H]1CN(C)CC1CC1	-	-	-	-	-
CO[C@H]1CN(C)C(=O)c2ccc(NC(=O)CC(F)(F)F)cc2OC[C@H](C)N(C(C)=O)C[C@H]1C	-	-	-	-	-
CCc1cccc(CC)c1NC(=S)NCCc1c(C)[nH]c2ccc(C)cc12	-	-	-	-	-
Cc1cc(OCC(=O)NC2CC(C)(C)NC(C)(C)C2)c(C)cc1Br	-	-	-	-	42.1
CCCC#Cc1cnc2c(c1)C(=O)N([C@H](C)CO)C[C@H](C)[C@H](CN(C)C(=O)c1cccnc1)O2	-	.	-	-	?
Nc1ncccc1C(=O)OCC(=O)N1CCN(S(=O)(=O)c2ccc(Cl)cc2)CC1	-	-	-	-	45.3

From PubChem BioAssay
